For 23 compounds, Potency results are on record in PubChem BioAssay (NCATS).

Molecules are shown by their SMILES. Inconclusive results are not listed. A number with no mark means an inactive call. Calls of active or inactive are those of the source. Calls come from the whole dose curve; as a rule, active = well fitted curve in the direction sought with a large enough effect; inconclusive = small, poorly fitted or top-dose-only effect, or another doubt; inactive = no such curve, though single readings can be large; an effect the other way counts as inactive or inconclusive.

Test [1] in a line: qHTS of pediatric cancer cell lines to identify multiple opportunities for drug repurposing: Primary screen for SK-N-SH cells (AID 1347098). Note: nearly all actives have a fitted effect of over 65% in size. Note: potency is the fitted concentration of half-maximal effect. The method in brief:
(§1)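 Cells (500-1,000/well) rested 5 h, then received compounds for 48 h; metabolically active cells were measured by CellTiter-Glo luminescence. Final concentrations spanned up to 46 µM (MIPE, 11-point) or 0.59 nM-46 µM (NPC, 8-point) in primary screens, 11-point in follow-ups.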

Test [2] can be described thus: qHTS of pediatric cancer cell lines to identify multiple opportunities for drug repurposing: Primary screen for NB1643 cells (AID 1347099). Note: nearly all actives have a fitted effect of over 50% in size. Note: potency is the fitted concentration of half-maximal effect. A digest of the protocol:
(§2)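 Primary screen of approved and investigational compounds on cells in growth media at 37 degrees C, 5% CO2. MIPE set at 11-point and NPC set at 8-point dilutions; viability scored by ATP-based luminescence at 48 hours.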

The nature of test [3]: qHTS of pediatric cancer cell lines to identify multiple opportunities for drug repurposing: Primary screen for LAN-5 cells (AID 1347100). Note: potency is the fitted concentration of half-maximal effect. The method in brief: (§3)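 Cells (500-1,000/well) in growth media were settled 5 h at 37 degrees C, then given compounds for 48 h. Viability was read as CellTiter-Glo luminescence. Primary runs used MIPE at 11 points (0.78 nM-46 µM) and NPC at 8 points (0.59 nM-46 µM); follow-ups used 11 points.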
In general terms: qHTS replaces the single test concentration by a dilution series.

A short description of test [4]: qHTS of pediatric cancer cell lines to identify multiple opportunities for drug repurposing: Primary screen for BT-12 cells (AID 1347101). Note: nearly all actives have a fitted effect of over 25% in size. Note: potency is the fitted concentration of half-maximal effect. The method in brief: as §1
Test [5] is described as follows: qHTS of pediatric cancer cell lines to identify multiple opportunities for drug repurposing: Primary screen for Rh18 cells (AID 1347102). Note: nearly all actives have a fitted effect of over 65% in size. Note: potency is the fitted concentration of half-maximal effect. A digest of the protocol: as §3
Test [6] can be described thus: qHTS of pediatric cancer cell lines to identify multiple opportunities for drug repurposing: Primary screen for RD cells (AID 1347104). Note: nearly all actives have a fitted effect of over 55% in size. Note: potency is the fitted concentration of half-maximal effect. A digest of the protocol: as §2
A short description of test [7]: qHTS of pediatric cancer cell lines to identify multiple opportunities for drug repurposing: Primary screen for control Hh wild type fibroblast cells (AID 1347106). Note: nearly all actives have a fitted effect of over 55% in size. Note: potency is the fitted concentration of half-maximal effect. A digest of the protocol:
as §3

A short description of test [8]: qHTS of pediatric cancer cell lines to identify multiple opportunities for drug repurposing: Primary screen for Rh30 cells (AID 1347107). Note: series mostly up to about 46 µM; nearly all actives have a fitted effect of over 75% in size. The method in brief:
as §3

A short description of test [9]: qHTS of pediatric cancer cell lines to identify multiple opportunities for drug repurposing: Primary screen for Rh41 cells (AID 1347108). Note: nearly all actives have a fitted effect of over 70% in size. Note: potency is the fitted concentration of half-maximal effect. The method in brief: as §2
The nature of test [10]: qHTS of pediatric cancer cell lines to identify multiple opportunities for drug repurposing: Primary screen for OHS-50 cells (AID 1347103). Note: nearly all actives have a fitted effect of over 40% in size. Note: potency is the fitted concentration of half-maximal effect. The method in brief: as §1
Test [11] is described as follows: qHTS of pediatric cancer cell lines to identify multiple opportunities for drug repurposing: Primary screen for MG 63 (6-TG R) cells (AID 1347105). Note: nearly all actives have a fitted effect of over 50% in size. The method in brief: as §2
Test [12] can be described thus: qHTS of pediatric cancer cell lines to identify multiple opportunities for drug repurposing: Confirmatory screen for DAOY cells (AID 1347114). Note: nearly all actives have a fitted effect of over 65% in size. The method in brief: (§4)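 Viability measured as metabolically active cells via CellTiter-Glo luminescence following 48 hours of compound exposure, 11-point dilutions in confirmatory testing. 500-1,000 cells/well plated 5 hours before dosing; controls were DMSO and 2.3 µM bortezomib.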

Test [13] can be described thus: qHTS of pediatric cancer cell lines to identify multiple opportunities for drug repurposing: Confirmatory screen for NB-EBc1 cells (AID 1347115).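 Note: cells exposed to compound for 48 h before the viability read; nearly all actives have a fitted effect of over 45% in size.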 The method in brief: as §3
Test [14] can be described thus: qHTS of pediatric cancer cell lines to identify multiple opportunities for drug repurposing: Confirmatory screen for SJ-GBM2 cells (AID 1347116). Note: nearly all actives have a fitted effect of over 60% in size. A digest of the protocol: as §4
The nature of test [15]: qHTS of pediatric cancer cell lines to identify multiple opportunities for drug repurposing: Confirmatory screen for BT-37 cells (AID 1347117). Note: nearly all actives have a fitted effect of over 55% in size. The method in brief: as §3
Test [16] in a line: qHTS of pediatric cancer cell lines to identify multiple opportunities for drug repurposing: Confirmatory screen for MG 63 (6-TG R) cells (AID 1347119). Note: nearly all actives have a fitted effect of over 55% in size. A digest of the protocol: as §3
The nature of test [17]: qHTS of pediatric cancer cell lines to identify multiple opportunities for drug repurposing: Primary screen for Saos-2 cells (AID 1347097). Note: nearly all actives have a fitted effect of over 40% in size. Note: potency is the fitted concentration of half-maximal effect. The method in brief:
as §2

Test [18] is described as follows: qHTS of pediatric cancer cell lines to identify multiple opportunities for drug repurposing: Confirmatory screen for A673 cells (AID 1347110).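 Note: potency is the fitted concentration of half-maximal effect; cells exposed to compound for 48 h before the viability read; nearly all actives have a fitted effect of over 65% in size.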 The method in brief: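 A673 cells seeded at 500-1,000 cells/well, rested 5 h, then dosed; primary MIPE 11-point (0.78 nM to 46 µM), NPC (0.59 nM to 46 µM); confirmatory 11-point. CellTiter-Glo luminescence after 48 h.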
A short description of test [19]: qHTS of pediatric cancer cell lines to identify multiple opportunities for drug repurposing: Confirmatory screen for SK-N-MC cells (AID 1347111).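 Note: potency is the fitted concentration of half-maximal effect; cells exposed to compound for 48 h before the readout; nearly all actives have a fitted effect of over 70% in size.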 A digest of the protocol:
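Metabolically active cells were quantified by ATP-dependent luminescence (CellTiter-Glo, 15 min at room temperature) following 48 h treatment. Cells had been plated at 500-1,000 per well and settled for 5 h beforehand.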

Regarding `CCCCN1CCCC1C(=O)Nc1c(C)cc(C)cc1C` (centres undefined), the Potency result in test [1], in test [2], in test [3], in test [4], in [5] and in [6] was “inactive” each time. In addition, the Potency result in test [7], in test [8] and in [9] was “inactive” each time.
As to `CC1(C)O[C@@H]2C[C@H]3[C@@H]4C[C@H](F)C5=CC(=O)C=C[C@]5(C)[C@H]4[C@@H](O)C[C@]3(C)[C@]2(C(=O)CO)O1`, the Potency entry in test [1], in [2], in test [3], in test [4], in test [5] and in test [10] was “inactive” in each case. In addition, the Potency entry in test [6], in test [11], in test [7] and in test [9] was “inactive” each time.
`C[C@]12C=CC(=O)C=C1CC[C@@H]1[C@@H]2[C@@H](O)C[C@@]2(C)[C@H]1CC[C@]2(O)C(=O)CO`: the Potency result in [1], in test [2], in [3], in test [4], in [5] and in test [6] was “inactive” each time. In addition, the Potency entry in [7], in test [8], in test [9], in test [12], in [13] and in [14] was “inactive” each time. The Potency entry in test [15] and in test [16] was “inactive” throughout.
Take `CCCCOc1cc(C(=O)NCCN(CC)CC)c2ccccc2n1`: the Potency result in test [17], in [4], in [5], in test [10], in test [11] and in [7] was “inactive” in each case. Also, the Potency entry in test [8] and in test [9] was “inactive” each time.
For the compound `CN(C/C=C/c1ccccc1)Cc1cccc2ccccc12`, in [17], the Potency was 23.7 µM (active). Also, the Potency entry in test [2], in test [5], in test [6], in [7], in test [8] and in test [9] was “inactive” each time.
`CCOc1ccc2nc3cc(N)ccc3c(N)c2c1`: the Potency was 15.4 µM (active) in test [1]; 11 µM (active) in test [4]; 23.7 µM (active) in test [6]; 18.8 µM (active) in [9]; 18.5 µM (active) in test [18]. In addition, the Potency result in test [2], in test [10], in test [11], in test [7], in [8] and in test [16] was “inactive” in each case.
With `CCCCOc1ccc(C(=O)CCN2CCCCC2)cc1`, the Potency in [17] is 23.7 µM (active). Moreover, the Potency result in [7] and in [8] was “inactive” in each case.
Regarding `CCN(CCCc1ccccc1)CCCc1ccccc1`, the Potency result in [17], in test [2], in [3], in test [5], in [11] and in test [7] was “inactive” throughout. For the same compound, the Potency entry in test [8] and in test [9] was “inactive” each time.
Regarding `Oc1ccc(Cl)cc1Sc1cc(Cl)ccc1O`, the Potency was 15 µM (active) in test [17]; 18.8 µM (active) in [2]; 18.8 µM (active) in test [3]; 19.5 µM (active) in [4]; 23.7 µM (active) in [6]. Moreover, in test [7], the Potency result is “inactive”.
In the case of `CC(=O)Oc1ccc2c(c1)CC[C@@H]1[C@@H]2CC[C@]2(C)[C@@H](O)CC[C@@H]12`, the values for the Potency in test [17] and in [19] were 23.7 µM (active) and 6.57 µM (active), respectively. Further, the Potency entry in test [2], in [5], in test [6], in test [7], in test [9] and in [14] was “inactive” in each case.
Take `CCN(CC)CCOc1ccc(C(O)(Cc2ccc(Cl)cc2)c2ccc(C)cc2)cc1` (centres undefined): the Potency was 16.8 µM (active) in test [17]; 21.1 µM (active) in test [3]; 11 µM (active) in [4]; 23.7 µM (active) in [5]; 15.5 µM (active) in test [10]; 21.1 µM (active) in test [6]. Moreover, in [7], the Potency result was “inactive”.
As to `Cc1cc(O)c(C(C)C)cc1Cl`, the Potency entry in test [1], in test [2], in test [3], in test [4], in test [5] and in [6] was “inactive” throughout. The Potency result in test [11], in test [7], in test [8] and in test [9] was “inactive” in each case.
For the compound `COc1cc(N)c(Cl)cc1C(=O)NC1CCN(CCCOc2ccc(F)cc2)CC1OC` (centres undefined), the Potency entry in test [17], in test [2], in test [3], in test [5], in [7] and in test [8] was “inactive” each time. In test [9], the Potency entry was “inactive”. Besides, in test [10], the Potency is 30.9 µM (active).
Take `CC(C)(C(=O)c1cccnc1)c1cccnc1`: the Potency result in [1], in [2], in test [3], in test [4], in test [5] and in test [10] was “inactive” throughout. Besides, the Potency result in [6], in [11], in [7], in test [8], in test [9] and in [12] was “inactive” each time. In addition, the Potency entry in test [13] and in test [16] was “inactive” in each case. The results for the Potency in test [18] and in test [19] were 0.369 µM (active) and 2.93 µM (active), respectively.
`Oc1ccc(Cl)c2cccnc12`: the Potency in [1] is 8.64 µM (active); in test [3], 21.1 µM (active); in [4], 5.5 µM (active); in test [7] it was 16.8 µM (active). Besides, the Potency result in test [8] was “inactive”.
Consider `C#C[C@]1(O)CC[C@H]2[C@@H]3CCc4cc(OC5CCCC5)ccc4[C@H]3CC[C@@]21C`, for which the Potency was 17.2 µM (active) in test [1] and 19.5 µM (active) in [10]. Besides, the Potency result in test [7], in [8] and in test [9] was “inactive” each time.
On to `Clc1ccc2c(c1)CCc1cccnc1C2=C1CCNCC1`, for which the Potency result in test [2], in test [11], in [7], in [8] and in test [9] was “inactive” throughout. Besides, the Potency in test [10] is 15.5 µM (active).
As to `CC(C)N=C(N)/N=C(\N)Nc1ccc(Cl)cc1`, the Potency result in test [2], in test [3], in test [7], in test [8] and in test [9] was “inactive” each time.
Consider `C=C1C(=C/C=C2\CCC[C@]3(C)[C@@H]([C@H](C)/C=C/[C@@H](O)C4CC4)CC[C@@H]23)C[C@@H](O)C[C@@H]1O`, for which the Potency entry in test [5], in [6], in [11], in test [7] and in test [9] was “inactive” throughout. The Potency in test [10] is 30.9 µM (active).
On to `O=C(Nc1ccc(Oc2ccc(Cl)cc2)c(Cl)c1)c1cc(I)cc(I)c1O`, for which the Potency result in [4], in [5], in test [7], in test [8] and in [9] was “inactive” throughout.
In the case of `CCCOC(C(=O)OC1CCN(C)CC1)(c1ccccc1)c1ccccc1`, the Potency result in test [2], in test [3], in test [4], in [7], in test [8] and in test [9] was “inactive” in each case.
Consider `CC/C(=C(/CC)c1ccc(O)cc1)c1ccc(O)cc1`, for which, in test [1], the Potency is 5.45 µM (active). The Potency result in [7], in [8] and in [9] was “inactive” in each case.
For `CCN(CCCCOC(=O)c1ccc(OC)c(OC)c1)C(C)Cc1ccc(OC)cc1` (centres undefined), the Potency result in test [2], in test [3], in test [5], in test [6], in [7] and in [8] was “inactive” each time. For the same compound, in [9], the Potency result was “inactive”.
